DT40 TDP1 CPT: qHTS for Inhibitors of human tyrosyl-DNA phosphodiesterase 1 (TDP1): qHTS in cells in presence of CPT; chicken DT40 Tdp1-/-;hTDP1 cells + 20 nM CPT, ATP luminescence, 48 h; Potency, µM (top dose mostly 46.2 µM), without a hit: at the top dose activity change, negative = growth inhibition, most hits filed as inhibitors; actives 12% (n = 420,000); AID 686979, 2013; note: potency is the fitted concentration of half-maximal effect; nearly all actives have a fitted effect of over 55% in size
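Cell growth measured by CellTiter-Glo luminescence after a minimum 48 h, 37 C compound exposure with 20 nM CPT in Tdp1-knockout DT40 cells stably expressing hTDP1, seeded 400/well; qHTS titration format.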
TDP1 cell noCPT: qHTS for Inhibitors of human tyrosyl-DNA phosphodiesterase 1 (TDP1): qHTS in cells in absence of CPT. DT40 Tdp1-/- hTDP1 cells, no CPT, ATP luminescence, 48 h. Potency, µM (doses to about 46.2 µM), for the others: at the top dose activity change, negative = growth inhibition, hits mostly inhibitors. actives 15% (n = 420,000); note: potency is the fitted concentration of half-maximal effect; nearly all actives have a fitted effect of over 55% in size
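Growth of hTDP1-complemented DT40 Tdp1-knockout cells is measured by ATP luminescence after at least 48 hr compound exposure at 37 °C, with DMSO substituting for the 20 nM CPT used in the parallel screen.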
IL-1B inflam inh: qHTS for Inhibitors of Inflammasome Signaling: IL-1-beta AlphaLISA Primary Screen. THP-1 LPS/ATP IL-1B secretion, AlphaLISA, 16 h; hits give low values. activity change, % at 57.5 µM. actives 4.7% (n = 360,000); in the data active = activity change below about -50%; inconclusive = mostly about -30% to -49%
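THP-1 cells pretreated 1 hr with compounds (up to 57.5 uM final), then stimulated with LPS (250 ng/mL final) plus ATP (1.25 mM final); secreted IL-1B measured by AlphaLISA after 16 hr, decreased signal indicating inhibition.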
CtBP-E1A blk: qHTS Assay for Inhibitors of the CtBP/E1A Interaction; CtBP / adenovirus E1A interaction (AlphaScreen); AlphaScreen GST-E1A/His-CtBP binding, 1536-well; hits give low values; activity change, % (concentration not given with the values); actives 0.49% (n = 340,000); in the data active = activity change below about -65%; inconclusive = mostly about -30% to -63%
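GST-E1A and His-tagged CtBP (125 nM each as 5X stock) were preincubated with pin-transferred compound for 2 h at 37 °C in the dark, then glutathione donor and nickel acceptor beads were added for 1 h before AlphaScreen reading.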
Six1-Eya2 inh: qHTS Assay for Inhibitors of the Six1/Eya2 Interaction | AlphaScreen GST-Six1/His-Eya2 binding, biochemical; hits give low values | activity change, % (test concentration not listed) | actives 0.56% (n = 360,000); in the data active = activity change below about -65%; inconclusive = mostly about -30% to -63%
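Homogeneous AlphaScreen proximity assay pairing GST-Six1 with His-tagged Eya2 (added as 5X mix: 250 nM and 500 nM) in 50 mM Tris pH 8.0, 300 mM NaCl, 1 mM TCEP. Glutathione donor and nickel acceptor beads; 1 h, 37 °C, dark.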
TDP1 block: qHTS Assay for Inhibitors of Tyrosyl-DNA Phosphodiesterase (TDP1). Tyrosyl-DNA phosphodiesterase 1 (Homo sapiens), Q9NUW8. actives 0.28% (n = 350,000). Potency, µM (highest dose often 130 µM), without a hit: at the top dose activity change, negative = inhibition, hits mostly inhibitors. recombinant TDP1, AlphaScreen DNA substrate cleavage; note: potency is the fitted concentration of half-maximal effect; nearly all actives have a fitted effect of over 40% in size
Target sequence (Q9NUW8 whole entry, looked up): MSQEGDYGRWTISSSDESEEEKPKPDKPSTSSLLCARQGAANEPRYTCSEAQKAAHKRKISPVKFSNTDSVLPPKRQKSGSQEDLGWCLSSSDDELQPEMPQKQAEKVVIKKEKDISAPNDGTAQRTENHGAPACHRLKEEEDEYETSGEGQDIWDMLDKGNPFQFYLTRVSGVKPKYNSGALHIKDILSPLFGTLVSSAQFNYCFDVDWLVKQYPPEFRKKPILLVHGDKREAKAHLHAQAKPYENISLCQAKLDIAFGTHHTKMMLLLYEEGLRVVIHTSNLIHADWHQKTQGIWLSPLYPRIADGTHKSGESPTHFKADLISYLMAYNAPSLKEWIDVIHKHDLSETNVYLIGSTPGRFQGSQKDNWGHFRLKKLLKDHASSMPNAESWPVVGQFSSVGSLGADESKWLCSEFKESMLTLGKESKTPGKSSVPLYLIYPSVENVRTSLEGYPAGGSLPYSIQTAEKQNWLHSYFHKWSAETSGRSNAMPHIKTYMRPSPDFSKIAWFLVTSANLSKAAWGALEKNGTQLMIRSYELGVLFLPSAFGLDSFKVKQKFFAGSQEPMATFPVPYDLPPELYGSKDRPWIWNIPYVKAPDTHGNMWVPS
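Signal: AlphaScreen proximity between streptavidin donor and anti-FITC acceptor beads on intact substrate. Reaction: Tdp1 1 nM, substrate 15 nM final, 5 min RT after 15 min compound preincubation.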
* hit, by the source's call; [ ] = remark or other dose. Compounds with a hit are over-represented: about 18% of the library has one in this group of screens. Unless noted, calls come from the whole dose curve; as a rule, active = well fitted curve in the direction sought with a large enough effect; inconclusive = small, poorly fitted or top-dose-only effect, or another doubt; inactive = no such curve, though single readings can be large; an effect the other way counts as inactive or inconclusive. % is set by controls: 0 for no effect and ±100 for the full control effect.

Screening COc1cccc(C(=O)NC2CC3CCC(C2)N3Cc2ccccc2)c1 (stereo not given) returned DT40 TDP1 CPT -8%, TDP1 cell noCPT -1%, IL-1B inflam inh -6 and Six1-Eya2 inh 1.
For O=C1C2C3C=CC(C2C(=O)N1c1ccccc1O)C1C2C(=O)N(c4ccccc4O)C(=O)C2C31 (stereo not given) the results were DT40 TDP1 CPT 5%, TDP1 cell noCPT 0%, IL-1B inflam inh 16, Six1-Eya2 inh 3 and TDP1 block -8%.
Screening CC(C)c1ccc2occ(CC(=O)N(Cc3ccc(F)cc3)C3CCS(=O)(=O)C3)c2c1 (stereo not given) returned DT40 TDP1 CPT 18µM*, TDP1 cell noCPT inconclusive and TDP1 block 0%.
For O=C(N/N=C/c1ccccc1O)C1(O)c2ccccc2-c2ccccc21 the results were DT40 TDP1 CPT 8.2µM*, TDP1 cell noCPT 5.8µM*, IL-1B inflam inh 73, CtBP-E1A blk inconclusive, Six1-Eya2 inh inconclusive and TDP1 block 11%.
`CCCCOc1ccc(C(=O)N/C(=C\c2cccc([N+](=O)[O-])c2)C(=O)OCCC)cc1` gave DT40 TDP1 CPT 0%, TDP1 cell noCPT -5%, IL-1B inflam inh -8, CtBP-E1A blk 0, Six1-Eya2 inh -3 and TDP1 block 6%.
For COc1ccc(C2(c3ccc(OC)cc3)NC(=O)N(CC(=O)NCC(F)(F)F)C2=O)cc1 the results were DT40 TDP1 CPT 7%, TDP1 cell noCPT 3%, IL-1B inflam inh -7, CtBP-E1A blk 0, Six1-Eya2 inh -7 and TDP1 block 9%[0.0935 µM].
For COc1cc(NC(=O)C2CCN(S(=O)(=O)c3ccc4c(c3)CCCC(=O)N4)CC2)cc(OC)c1 the results were TDP1 block 1%.
Screening CCOC(=O)COc1ccc(-c2nnn(CC(=O)Nc3ccccc3)n2)cc1 returned DT40 TDP1 CPT -7%, TDP1 cell noCPT -16% and TDP1 block -1%.
`O=C1CC(c2ccc(OCCCCCOc3ccc(C4CC(=O)NC4=O)cc3)cc2)C(=O)N1` (stereo not given) gave DT40 TDP1 CPT -27%, TDP1 cell noCPT inconclusive, IL-1B inflam inh -131*, CtBP-E1A blk -9, Six1-Eya2 inh -4 and TDP1 block 0%.
Cc1cccc(C)c1NC(=O)CSc1nc2ccccc2c2nc(CCc3c(C)n[nH]c3C)nn12 was read as DT40 TDP1 CPT -17%, TDP1 cell noCPT -29% and TDP1 block 2%.
For COc1ccc(CNC(=O)CN(Cc2ccccc2OC)C(=O)c2csnn2)cc1 the results were DT40 TDP1 CPT -20%, TDP1 cell noCPT inconclusive, IL-1B inflam inh 4, CtBP-E1A blk 2, Six1-Eya2 inh 6 and TDP1 block 11%.
For CCCS(=O)(=O)c1c(S(=O)(=O)CCC)c2c(N)cccn2c1C(=O)c1ccc(Br)cc1 the results were DT40 TDP1 CPT 16µM*, TDP1 cell noCPT inconclusive, IL-1B inflam inh -17, CtBP-E1A blk -21, Six1-Eya2 inh -19 and TDP1 block 7%.
For N#Cc1ccc(NC(=O)c2cccs2)nc1 the results were DT40 TDP1 CPT 7%, TDP1 cell noCPT -25%, IL-1B inflam inh -20, CtBP-E1A blk 7 and Six1-Eya2 inh -2.
Screening CCCC1NC(=O)c2cc3ccccc3cc2-n2c1nc1cc(F)ccc1c2=O (stereo not given) returned DT40 TDP1 CPT inconclusive, TDP1 cell noCPT 21µM*, IL-1B inflam inh 7, CtBP-E1A blk 0 and Six1-Eya2 inh -6.
Screening COc1ccc(Cn2c(=O)[nH]c3cc(C(=O)N4CCN(c5cc(C)ccc5C)CC4)ccc3c2=O)cc1 returned DT40 TDP1 CPT inconclusive, TDP1 cell noCPT inconclusive and TDP1 block 9%.
Screening O=C(N[C@@H](CO)[C@@H](O)c1ccc([N+](=O)[O-])cc1)C(Cl)Cl returned TDP1 block 0%[56.1 µM].
COc1ccc(-c2oc3cccnc3c2C#CCO)cc1 was read as DT40 TDP1 CPT inconclusive, TDP1 cell noCPT inconclusive, IL-1B inflam inh 0, CtBP-E1A blk -15 and Six1-Eya2 inh -12.
`O=C(NC1CCCCC1)C(c1ccccc1F)n1c(=O)c(-c2cc3ccccc3[nH]2)nc2ccccc21` (stereo not given) gave DT40 TDP1 CPT inconclusive, TDP1 cell noCPT 15µM*, IL-1B inflam inh 65, CtBP-E1A blk 24 and Six1-Eya2 inh 56.
Cc1cc2c3c(c1)C(C)(c1ccccc1)CC(C)(C)N3C(=O)C21C(C#N)=C(N)OC2=C1C(=O)CC(C)(C)C2 (stereo not given) was read as DT40 TDP1 CPT 21µM*, TDP1 cell noCPT 23µM*, IL-1B inflam inh inconclusive, CtBP-E1A blk -10, Six1-Eya2 inh -10 and TDP1 block 11%.
For CN(C1CCCCC1)S(=O)(=O)c1ccc2c(c1)c(=O)c(C(=O)NCc1ccc(Cl)cc1)cn2C the results were DT40 TDP1 CPT -20%, TDP1 cell noCPT inconclusive and TDP1 block 5%.
For COCCCN1C(=O)c2[nH]nc(-c3ccccc3O)c2C1c1ccc(Cl)cc1 (stereo not given) the results were DT40 TDP1 CPT 23µM*, TDP1 cell noCPT inconclusive, IL-1B inflam inh -7, CtBP-E1A blk -5, Six1-Eya2 inh -4 and TDP1 block 9%.
For N#CC1=C(N)Oc2cc(N)ccc2C1c1cccc(F)c1 (stereo not given) the results were DT40 TDP1 CPT inconclusive, TDP1 cell noCPT inconclusive, IL-1B inflam inh -14, CtBP-E1A blk -12 and Six1-Eya2 inh -1.
`O=C(NCc1ccccc1)C(C1CC1)n1c(=O)c(-c2ccco2)nc2ccccc21` (stereo not given) gave DT40 TDP1 CPT 13µM*, TDP1 cell noCPT 16µM*, IL-1B inflam inh 23, CtBP-E1A blk 1 and Six1-Eya2 inh -7.
Screening C/C=C(/C)C(=O)OC1c2c(ccc3ccc(=O)oc23)OC(C)(C)C1OC(=O)/C(C)=C\C (stereo not given) returned DT40 TDP1 CPT inconclusive, TDP1 cell noCPT inconclusive, IL-1B inflam inh -10, CtBP-E1A blk -19, Six1-Eya2 inh 6 and TDP1 block 0%.
`CC(/C=N/Nc1nncc(=O)[nH]1)=C\c1ccccc1` gave DT40 TDP1 CPT 23%, TDP1 cell noCPT 2%, IL-1B inflam inh -1, CtBP-E1A blk -5, Six1-Eya2 inh 2 and TDP1 block -1%.
